Sampled rows, rich in hits. Any-hit rate of the full collection: about 4.8%.
hcDAF-12 act: activators of H. contortus DAF-12 nuclear receptor. HEK293 hcDAF-12 lit1-tk-luc reporter, luminescence; 0% DMSO, 100% Δ7-dafachronic acid. activation, % at 6.8 µM. 1.4% of 370,000 active;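 active = activation above the mean of all tested compounds plus 3 SD, cut at about 5.5% in these data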;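 also: 100% = response to 3 µM Δ7-dafachronic acid high control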
hgDAF-12 ag: agonists of H. glycines DAF-12 nuclear receptor; HEK293 GAL4-hgDAF12 UAS-luciferase reporter, agonist luminescence; normalized to butyrate control; activation, % at 6.8 µM; 1.8% of 370,000 active;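 active = activation above a cutoff set at the mean of all screened compounds plus 3 SD, cut at about 10% in these data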;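 also: 0% = DMSO wells and 100% = sodium butyrate wells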
SMARCA2 act: SMARCA2 function activation, primary screen. MG213 cells, MMTV-luciferase reporter, dexamethasone, overnight. activation, % at 9.1 µM. 1% of 370,000 active. AID 652017; in the data active = activation above about 7.8%;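 also: 0% = vehicle wells and 100% = reference activator wells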
ssDAF-12 act: activators of S. stercoralis DAF-12 nuclear receptor | HEK293 ssDAF-12/GRIP1 lit1-tk-luc reporter, luminescence; % of 3 µM dafachronic acid response | activation, % at 6.8 µM | 1% of 370,000 active | AID 652126;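 active = activation above the mean over all tested compounds plus 3 SD, cut at about 0.9% in these data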;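 also: 0% = DMSO-only wells and 100% = 3 µM delta7-dafachronic acid wells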
DAX1 inh-1: inhibitors of DAX1 repression of SF-1 activated StAR promoter; HEK293T StAR-luciferase reporter, SF-1/DAX-1 repression relief; inhibition, % at 6.8 µM; 1.1% of 370,000 active;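 active = inhibition above the mean over all tested compounds plus 3 SD, cut at about 3.6% in these data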;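 also: 0% = DAX-1 cells with DMSO and 100% = cells lacking DAX-1 with DMSO; higher inhibition means more luminescence from relief of DAX-1 repression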
DAX1 inh-2: inhibits human nuclear receptor DAX1. 0.99% of 340,000 active. P51843. inhibition, % at 6.75 µM. AID 504766. HEK293 Gal4-DAX1 luciferase reporter, luminescence;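 active = inhibition above the mean over all tested compounds plus 3 SD, cut at about 4.2% in these data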;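 also: 0% = DAX1-transfected cells with DMSO and 100% = empty-vector control cells with DMSO; inhibition shows as a rise in luminescence from relieved DAX1 repression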
Target sequence (P51843 207-470 limits assumed): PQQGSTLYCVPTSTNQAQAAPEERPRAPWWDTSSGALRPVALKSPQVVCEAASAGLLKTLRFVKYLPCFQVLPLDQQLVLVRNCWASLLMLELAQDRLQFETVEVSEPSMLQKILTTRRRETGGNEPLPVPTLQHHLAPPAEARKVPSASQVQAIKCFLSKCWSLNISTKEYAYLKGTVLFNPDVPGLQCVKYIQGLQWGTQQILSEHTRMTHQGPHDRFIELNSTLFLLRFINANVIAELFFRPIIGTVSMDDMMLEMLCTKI
* = called active by the depositor.

Screening CC(C)c1ccc(CNc2ccc([N+](=O)[O-])cn2)cc1 returned hcDAF-12 act 2.9, hgDAF-12 ag 11.7*, SMARCA2 act 6.2, ssDAF-12 act -1.2, DAX1 inh-1 3.9* and DAX1 inh-2 1.1.
For COc1ccccc1N(CC(N)=O)S(=O)(=O)c1ccc(C)cc1 the results were hcDAF-12 act -0.3, hgDAF-12 ag 2.8, SMARCA2 act 1.2, ssDAF-12 act 1.1*, DAX1 inh-1 -0.4 and DAX1 inh-2 -0.5.
`O=C(NNC(=O)c1cc(-c2ccncc2)nc2ccccc12)c1cccc(Cl)c1` gave hcDAF-12 act 3.0, hgDAF-12 ag 2.8, SMARCA2 act 2.8, ssDAF-12 act 2.6*, DAX1 inh-1 1.2 and DAX1 inh-2 -1.0.
`CCNc1nc(-c2ccc(Cl)cc2)cs1` gave hcDAF-12 act 2.4, hgDAF-12 ag 11.7*, SMARCA2 act 3.3, ssDAF-12 act -0.2, DAX1 inh-1 1.2 and DAX1 inh-2 1.2.
For CC(C)c1ccc2oc(-c3ccc(NC(=O)c4ncn[nH]4)cc3)nc2c1 the results were hcDAF-12 act 0.8, hgDAF-12 ag 7.2, SMARCA2 act 0.0, ssDAF-12 act -0.5, DAX1 inh-1 4.0* and DAX1 inh-2 -0.4.
Screening COc1ccc(C(=O)N/C(=C/c2cccnc2)C(=O)N2CCCCCC2)cc1OC returned hcDAF-12 act -0.5, hgDAF-12 ag 1.1, SMARCA2 act -0.3, ssDAF-12 act -0.6, DAX1 inh-1 1.7 and DAX1 inh-2 0.0.
Screening COC(=O)c1cn(NC(=O)Cc2cccc(OC)c2)c(=O)c2ccccc12 returned hcDAF-12 act -0.6, hgDAF-12 ag 1.9, SMARCA2 act -1.3, ssDAF-12 act -1.4, DAX1 inh-1 -0.3 and DAX1 inh-2 4.2*.
For Cc1cccc(NC(=S)NC(=O)c2cccs2)n1 the results were hcDAF-12 act 3.3, hgDAF-12 ag 6.4, SMARCA2 act 6.6, ssDAF-12 act -0.6, DAX1 inh-1 0.9 and DAX1 inh-2 1.4.
COc1ccccc1CCn1cnc(-c2ccccc2OC)c1C(C)C was read as hcDAF-12 act 1.1, hgDAF-12 ag -2.5, SMARCA2 act -7.3, ssDAF-12 act -1.4 and DAX1 inh-1 0.0.
For CN(Cc1ccccc1)C(=O)CN1C(=O)NC2(CCCC2)C1=O the results were hcDAF-12 act 1.3, hgDAF-12 ag 2.5, SMARCA2 act -0.6, ssDAF-12 act -0.9, DAX1 inh-1 -0.6 and DAX1 inh-2 -0.3.
`N#Cc1cccc(NC(=O)O[C@@H]2CC[C@@]34CCCN3C(=O)CCC[C@H]4C2)c1` gave hcDAF-12 act -0.4, hgDAF-12 ag -1.2 and ssDAF-12 act -2.0.
`O=C(O)c1ccc(N=Nc2c(O)[nH]c3ccc(Br)cc23)cc1` gave hcDAF-12 act 5.4, hgDAF-12 ag 11.1*, SMARCA2 act 6.2, ssDAF-12 act 0.4, DAX1 inh-1 1.3 and DAX1 inh-2 3.4.
`CC(=O)Nc1ccc(-c2cc(N)n(-c3ccccc3)n2)cc1` gave hcDAF-12 act 4.4, hgDAF-12 ag 11.3*, SMARCA2 act 2.2, ssDAF-12 act -0.8, DAX1 inh-1 3.9* and DAX1 inh-2 2.2.
For CCCCCCCSc1nnc(-c2ccccc2N)c(=O)[nH]1 the results were hcDAF-12 act 0.2, hgDAF-12 ag -1.2, SMARCA2 act -3.3, ssDAF-12 act -0.7, DAX1 inh-1 0.6 and DAX1 inh-2 1.4.
O=C(COc1ccccc1/C=C1\SC(=O)NC1=O)Nc1ccccc1 was read as hcDAF-12 act 1.0, hgDAF-12 ag -1.2, SMARCA2 act -2.7, ssDAF-12 act -1.4, DAX1 inh-1 -0.6 and DAX1 inh-2 -1.6.
`Oc1ccc(Br)cc1-c1cc(-c2ccccc2Cl)[nH]n1` gave hcDAF-12 act 4.5, hgDAF-12 ag 10.8*, SMARCA2 act -1.7, ssDAF-12 act -0.9, DAX1 inh-1 0.6 and DAX1 inh-2 0.3.
For O=C(COc1ccc(Cl)cc1)Nc1ccc(Cl)cn1 the results were hcDAF-12 act 0.0, hgDAF-12 ag 5.3, SMARCA2 act 1.5, ssDAF-12 act -1.0, DAX1 inh-1 1.6 and DAX1 inh-2 0.8.
Screening Clc1ccccc1C1CC(c2ccccc2)=Nc2ccccc2N1 (stereo not drawn) returned hcDAF-12 act 1.6, hgDAF-12 ag 7.8, SMARCA2 act 0.9, ssDAF-12 act -0.6, DAX1 inh-1 1.1 and DAX1 inh-2 4.8*.
For Cc1ccc(OCC(COCc2ccccc2)NC(C)C)cc1 (stereo not drawn) the results were hcDAF-12 act -1.3, hgDAF-12 ag 0.3, SMARCA2 act -0.9, ssDAF-12 act -1.4, DAX1 inh-1 0.2 and DAX1 inh-2 0.7.
For Cc1csc(NC(=O)c2nc3nc(C)cc(C)n3n2)n1 the results were hcDAF-12 act 4.2, hgDAF-12 ag 9.4, SMARCA2 act 3.6, ssDAF-12 act 0.3, DAX1 inh-1 2.4 and DAX1 inh-2 3.0.
For CCOc1ccc(-c2csc(NC(=O)CSC3=NC(=O)CN3C(C)=O)n2)c2ccccc12 the results were hcDAF-12 act -1.1, hgDAF-12 ag 11.2*, SMARCA2 act 2.2, ssDAF-12 act -0.8, DAX1 inh-1 -0.7 and DAX1 inh-2 0.6.
`CC1=NC(C)(C)CC2CCC(O)C12` (stereo not drawn) gave hcDAF-12 act 0.6, hgDAF-12 ag -0.1, SMARCA2 act -3.7, ssDAF-12 act -0.9, DAX1 inh-1 -1.3 and DAX1 inh-2 3.7.
COc1cccc(CCc2nnc(CCC(=O)N3CCN(Cc4ccccn4)CC3)o2)c1 was read as hcDAF-12 act -0.9, hgDAF-12 ag -2.0, SMARCA2 act -0.1, ssDAF-12 act -1.4, DAX1 inh-1 -0.4 and DAX1 inh-2 1.0.
For Cc1cccc(S(=O)(=O)N2C[C@@H](O)COC[C@@H]3O[C@H](CC(=O)NCCCN4CCOCC4)CC[C@H]32)c1 the results were hcDAF-12 act 0.4, hgDAF-12 ag -1.1, SMARCA2 act -2.1, ssDAF-12 act -0.7 and DAX1 inh-1 0.6.
For O=C(CSCc1ccccc1Cl)Nc1ccc2c(c1)OCCO2 the results were hcDAF-12 act 3.1, hgDAF-12 ag 11.1*, SMARCA2 act 7.3, ssDAF-12 act -1.0, DAX1 inh-1 3.3 and DAX1 inh-2 5.8*.
For Cc1ccc(C(=O)c2cc3ccccc3o2)cc1 the results were hcDAF-12 act 3.2, hgDAF-12 ag 11.8*, SMARCA2 act 4.5, ssDAF-12 act -0.1, DAX1 inh-1 1.6 and DAX1 inh-2 2.8.
